{"source": "PubChem BioAssay", "data": [{"test_system": "not listed separately", "experiment": "probe aInhba binding on compound microarray – biochemical, small-molecule microarray, 635/667 nm fluorescence, primary screen (AID 1148);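 further: score merges 667nm spot fluorescence with signal-to-noise for antibody binding to printed compounds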", "details": "higher = more signal", "values": [{"molecule": "COCCCNC(=O)[C@@]1(c2ccc([N+](=O)[O-])cc2)CC(=O)N(C(C)C)[C@@H]1c1ccc(CO)cc1", "composite z-score": 0.315}, {"molecule": "CN1C(=O)C2C=CC(C(O)c3ccc(I)cc3)N(Nc3ccccc3)C2C1=O", "note": "(stereo not drawn)", "composite z-score": -0.0209}, {"molecule": "CCOC(=O)C1=C[C@@H](c2ccccc2)N(S(=O)(=O)c2ccc(C)cc2)[C@H]1c1ccccc1", "composite z-score": 0.0925}, {"molecule": "CC1CC/C=C\\[C@H]2OC34C=CCN(C(C)(C)C)C(=O)[C@H]3N(C(CO)C(C)C)C(=O)[C@@H]4C2C(=O)O1", "note": "(stereo partly drawn)", "composite z-score": -0.128}, {"molecule": "COC(=O)[C@@]1(Cc2ccc(F)cc2)[C@H]2c3cc(C(=O)N4CCCC4)n(CC4CC4)c3C[C@H]2CN1C(=O)c1ccccc1", "composite z-score": 0.74}]}, {"target": "Torsin-1A (Homo sapiens) (UniProt O14656)", "sequence (O14656 whole entry, looked up)": "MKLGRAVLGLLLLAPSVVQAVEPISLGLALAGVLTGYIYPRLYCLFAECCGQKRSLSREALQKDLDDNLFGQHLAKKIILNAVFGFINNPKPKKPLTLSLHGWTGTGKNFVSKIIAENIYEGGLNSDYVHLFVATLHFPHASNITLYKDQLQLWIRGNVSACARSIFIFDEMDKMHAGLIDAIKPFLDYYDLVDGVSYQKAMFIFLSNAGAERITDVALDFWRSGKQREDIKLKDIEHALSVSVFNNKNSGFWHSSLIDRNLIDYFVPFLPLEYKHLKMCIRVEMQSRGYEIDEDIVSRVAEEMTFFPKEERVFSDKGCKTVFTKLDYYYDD", "experiment": "TOR1A wild-type binding on microarray – cell lysate, small-molecule microarray, lysate, 635/667 nm, primary screen (AID 1149)", "details": "COS7 hTOR1A-WT lysate, 635 nm fluorescence, higher = more signal", "values": [{"molecule": "COCCCNC(=O)[C@@H]1c2ccccc2C(=O)N(C2Cc3ccccc3C2)[C@H]1c1ccc(CO)cc1", "composite z-score": 0.717}, {"molecule": "COc1ccc([Si](C)(C)[C@H]2[C@H](CCO)O[C@@]3(C(=O)N(Cc4ccccc4)c4ccc(N5CCOC5=O)cc43)[C@@H]2C)cc1", "composite z-score": -0.112}, {"molecule": "C[C@@]12COC[C@]13C=C(Br)[C@H](C2)[C@@]1(CO1)C3=O", "composite z-score": -1.76}, {"molecule": "Nc1cc(Br)ccc1C(=O)O", "composite z-score": 0.136}, {"molecule": "COC(=O)[C@@]1(Cc2ccccc2)[C@H]2c3cc(C(=O)N(C)C)n(CCn4cc([N+](=O)[O-])nc4C)c3C[C@H]2CN1C(=O)c1ccccc1", "composite z-score": 0.614}, {"molecule": "C=C(/C(=C/C[C@@H](OC(C)=O)c1ccc(CO)o1)c1cc(C(=O)OC)ccc1OC)C(C)C", "composite z-score": 0.431}, {"molecule": "CC(C)C(=C=CC[C@H](O)c1cccc(OCCO)c1)CCO", "composite z-score": -0.513}, {"molecule": "C=CCN1C(=O)[C@]2(O[C@H](CCO)[C@@H]([Si](C)(C)c3ccc(OC)cc3)[C@@H]2C)c2cc(NC(=O)c3ccc(OC)cc3)ccc21", "composite z-score": 0.598}]}]}
